# Results: PubChem BioAssay AID1159580 (chemical genetic matrix, 2015)
# Out of some 5,500 compounds screened, about 2,000 (36%) were called active. Roughly 18% stayed inconclusive and do not appear here. Cut-off read from the data, not from the text of the source: active = normalized growth mostly below about 0.91 (no sharp cut-off); inconclusive = no clear call, values can overlap the other calls; inactive = mostly above about 0.92. This is one part of the list.
# Assay: chemical genetic growth profiling, strain panel (AID 1159580);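 note: tested at 20 µM; growth read once vehicle control cultures reached saturation at 30 °C; 1 = growth at the plate median or of vehicle wells; lower values mean less growth of the strain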
# Details: growth OD
smiles,measurement,setting,value
CC(C)=CCc1c2c(c3occ(-c4ccc(O)c(O)c4)c(=O)c3c1O)C=CC(C)(C)O2,normalized growth,"S. cerevisiae deletion strains, locus YKL009W, strain mrt4, active compounds read low",0.867 (active)
same,normalized growth,"S. cerevisiae deletion strains, locus YKL068W, active compounds read low",1 (inactive)
same,normalized growth,"S. cerevisiae deletion strains, locus YKL085W, strain MDH1 (second series), active compounds read low",0.947 (inactive)
same,normalized growth,"S. cerevisiae deletion strains, locus YKL085W, strain MDH1, active compounds read low",0.947 (inactive)
same,normalized growth,"S. cerevisiae deletion strains, locus YKL160W, strain elf1, active compounds read low",0.957 (inactive)
same,normalized growth,"S. cerevisiae deletion strains, locus YKR001C, strain vps1, active compounds read low",0.578 (active)
same,normalized growth,"S. cerevisiae deletion strains, locus YKR026C, strain gcn3, active compounds read low",0.994 (inactive)
same,normalized growth,"S. cerevisiae deletion strains, locus YKR091W, strain srl3, active compounds read low",0.997 (inactive)
same,normalized growth,"S. cerevisiae deletion strains, locus YLL001W, strain dnm1, active compounds read low",0.959 (inactive)
same,normalized growth,"S. cerevisiae deletion strains, locus YLL026W, active compounds read low",0.985 (inactive)
same,normalized growth,"S. cerevisiae deletion strains, locus YLL041C, strain sdh2, active compounds read low",0.993 (inactive)
same,normalized growth,"S. cerevisiae deletion strains, locus YLR027C, strain aat2, active compounds read low",0.935 (inactive)
same,normalized growth,"S. cerevisiae deletion strains, locus YLR039C, strain RIC1, active compounds read low",0.235 (active)
same,normalized growth,"S. cerevisiae deletion strains, locus YLR058C, strain SHM2, active compounds read low",0.239 (active)
same,normalized growth,"S. cerevisiae deletion strains, locus YLR102C, strain apc9, active compounds read low",0.957 (inactive)
same,normalized growth,"S. cerevisiae deletion strains, locus YLR113W, strain HOG1, active compounds read low",0.868 (inactive)
same,normalized growth,"S. cerevisiae deletion strains, locus YLR221C, strain rsa3, active compounds read low",0.905 (active)
same,normalized growth,"S. cerevisiae deletion strains, locus YLR258W, strain gsy2, active compounds read low",0.935 (inactive)
same,normalized growth,"S. cerevisiae deletion strains, locus YLR262C, strain YPT6 (second series), active compounds read low",0.995 (inactive)
same,normalized growth,"S. cerevisiae deletion strains, locus YLR262C, strain YPT6, active compounds read low",0.298 (active)
same,normalized growth,"S. cerevisiae deletion strains, locus YLR268W, strain sec22, active compounds read low",0.495 (active)
same,normalized growth,"S. cerevisiae deletion strains, locus YLR320W, strain mms22, active compounds read low",0.931 (inactive)
same,normalized growth,"S. cerevisiae deletion strains, locus YLR330W, strain CHS5, active compounds read low",0.36 (active)
same,normalized growth,"S. cerevisiae deletion strains, locus YLR342W, strain FKS1 (second series), active compounds read low",0.195 (active)
same,normalized growth,"S. cerevisiae deletion strains, locus YLR342W, strain FKS1, active compounds read low",0.959 (inactive)
same,normalized growth,"S. cerevisiae deletion strains, locus YLR357W, strain rsc2, active compounds read low",0.873 (inactive)
same,normalized growth,"S. cerevisiae deletion strains, locus YLR370C, strain arc18, active compounds read low",0.947 (inactive)
same,normalized growth,"S. cerevisiae deletion strains, locus YLR371W, strain rom2, active compounds read low",0.447 (active)
same,normalized growth,"S. cerevisiae deletion strains, locus YLR384C, strain iki3, active compounds read low",0.98 (inactive)
same,normalized growth,"S. cerevisiae deletion strains, locus YLR418C, strain cdc73, active compounds read low",0.252 (active)
same,normalized growth,"S. cerevisiae deletion strains, locus YML016C, strain PPZ1, active compounds read low",0.174 (active)
same,normalized growth,"S. cerevisiae deletion strains, locus YML032C, strain rad52, active compounds read low",0.812 (active)
same,normalized growth,"S. cerevisiae deletion strains, locus YML120C, strain ndi1, active compounds read low",0.956 (inactive)
same,normalized growth,"S. cerevisiae deletion strains, locus YML124C, strain tub3, active compounds read low",0.849 (active)
same,normalized growth,"S. cerevisiae deletion strains, locus YMR058W, strain fet3, active compounds read low",0.755 (active)
same,normalized growth,"S. cerevisiae deletion strains, locus YMR078C, strain ctf18, active compounds read low",0.929 (inactive)
same,normalized growth,"S. cerevisiae deletion strains, locus YMR125W, strain sto1, active compounds read low",1.01 (inactive)
same,normalized growth,"S. cerevisiae deletion strains, locus YMR129W, active compounds read low",0.981 (inactive)
same,normalized growth,"S. cerevisiae deletion strains, locus YMR205C, strain PFK2, active compounds read low",0.957 (inactive)
same,normalized growth,"S. cerevisiae deletion strains, locus YMR223W, strain ubp8, active compounds read low",0.72 (active)
same,normalized growth,"S. cerevisiae deletion strains, locus YMR231W, strain pep5, active compounds read low",0.984 (inactive)
same,normalized growth,"S. cerevisiae deletion strains, locus YMR307W, strain GAS1, active compounds read low",0.396 (active)
same,normalized growth,"S. cerevisiae deletion strains, locus YNL067W, strain RPL9B, active compounds read low",0.427 (active)
same,normalized growth,"S. cerevisiae deletion strains, locus YNL071W, strain lat1, active compounds read low",0.942 (inactive)
same,normalized growth,"S. cerevisiae deletion strains, locus YNL128W, strain TEP1, active compounds read low",0.202 (active)
same,normalized growth,"S. cerevisiae deletion strains, locus YNL153C, strain GIM3, active compounds read low",0.388 (active)
same,normalized growth,"S. cerevisiae deletion strains, locus YNL183C, strain NPR1, active compounds read low",0.885 (inactive)
same,normalized growth,"S. cerevisiae deletion strains, locus YNL209W, strain ssb2, active compounds read low",0.883 (active)
same,normalized growth,"S. cerevisiae deletion strains, locus YNL233W, strain BNI4, active compounds read low",0.401 (active)
same,normalized growth,"S. cerevisiae deletion strains, locus YNL248C, strain rpa49, active compounds read low",1 (inactive)
same,normalized growth,"S. cerevisiae deletion strains, locus YNL250W, strain rad50, active compounds read low",0.966 (inactive)
same,normalized growth,"S. cerevisiae deletion strains, locus YNL271C, strain bni1, active compounds read low",0.943 (inactive)
same,normalized growth,"S. cerevisiae deletion strains, locus YNL298W, strain CLA4, active compounds read low",0.922 (inactive)
same,normalized growth,"S. cerevisiae deletion strains, locus YNL307C, strain MCK1, active compounds read low",0.546 (active)
same,normalized growth,"S. cerevisiae deletion strains, locus YNL322C, strain KRE1 (second series), active compounds read low",0.969 (inactive)
same,normalized growth,"S. cerevisiae deletion strains, locus YNL322C, strain KRE1, active compounds read low",0.339 (active)
same,normalized growth,"S. cerevisiae deletion strains, locus YNR049C, strain mso1, active compounds read low",0.985 (inactive)
same,normalized growth,"S. cerevisiae deletion strains, locus YNR052C, strain pop2, active compounds read low",0.682 (active)
same,normalized growth,"S. cerevisiae deletion strains, locus YOL006C, strain TOP1, active compounds read low",0.142 (active)
same,normalized growth,"S. cerevisiae deletion strains, locus YOL012C, strain htz1",0.238 (inactive)
same,normalized growth,"S. cerevisiae deletion strains, locus YOL147C, strain pex11, active compounds read low",0.634 (active)
same,normalized growth,"S. cerevisiae deletion strains, locus YOR001W, strain rrp6, active compounds read low",0.952 (inactive)
same,normalized growth,"S. cerevisiae deletion strains, locus YOR061W, strain CKA2, active compounds read low",0.257 (active)
same,normalized growth,"S. cerevisiae deletion strains, locus YOR069W, strain VPS5, active compounds read low",0.546 (active)
same,normalized growth,"S. cerevisiae deletion strains, locus YOR070C, strain gyp1, active compounds read low",0.951 (inactive)
same,normalized growth,"S. cerevisiae deletion strains, locus YOR080W, strain dia2, active compounds read low",0.961 (inactive)
same,normalized growth,"S. cerevisiae deletion strains, locus YOR083W, strain WHI5, active compounds read low",0.937 (inactive)
same,normalized growth,"S. cerevisiae deletion strains, locus YOR106W, strain vam3, active compounds read low",0.856 (active)
same,normalized growth,"S. cerevisiae deletion strains, locus YOR136W, strain idh2, active compounds read low",0.837 (active)
same,normalized growth,"S. cerevisiae deletion strains, locus YOR144C, strain elg1, active compounds read low",0.723 (active)
same,normalized growth,"S. cerevisiae deletion strains, locus YOR184W, strain ser1, active compounds read low",0.548 (active)
same,normalized growth,"S. cerevisiae deletion strains, locus YOR231W, strain MKK1, active compounds read low",0.917 (inactive)
same,normalized growth,"S. cerevisiae deletion strains, locus YOR265W, strain rbl2, active compounds read low",0.977 (inactive)
same,normalized growth,"S. cerevisiae deletion strains, locus YOR270C, strain vph1, active compounds read low",0.925 (inactive)
same,normalized growth,"S. cerevisiae deletion strains, locus YOR290C, strain snf2, active compounds read low",0.93 (inactive)
same,normalized growth,"S. cerevisiae deletion strains, locus YOR316C, strain cot1, active compounds read low",0.848 (active)
same,normalized growth,"S. cerevisiae deletion strains, locus YPL051W, strain arl3, active compounds read low",0.913 (active)
same,normalized growth,"S. cerevisiae deletion strains, locus YPL055C, strain LGE1, active compounds read low",0.203 (active)
same,normalized growth,"S. cerevisiae deletion strains, locus YPL078C, strain atp4, active compounds read low",0.957 (inactive)
same,normalized growth,"S. cerevisiae deletion strains, locus YPL106C, strain sse1, active compounds read low",0.919 (inactive)
same,normalized growth,"S. cerevisiae deletion strains, locus YPL240C, strain hsp82, active compounds read low",0.984 (inactive)
same,normalized growth,"S. cerevisiae deletion strains, locus YPL256C, strain CLN2, active compounds read low",0.921 (inactive)
same,normalized growth,"S. cerevisiae deletion strains, locus YPR119W, strain clb2, active compounds read low",0.965 (inactive)
same,normalized growth,"S. cerevisiae deletion strains, locus YPR141C, strain kar3, active compounds read low",0.985 (inactive)
same,normalized growth,"S. cerevisiae deletion strains, locus YPR163C, strain tif3, active compounds read low",0.735 (active)
same,normalized growth,"S. cerevisiae deletion strains, locus YPR167C, strain met16, active compounds read low",0.739 (active)
same,normalized growth,"S. cerevisiae deletion strains, strain wtn01, active compounds read low",0.533 (active)
same,normalized growth,"S. cerevisiae strains, strain wild type, active compounds read low",0.173 (active)
